Assay results published in PubChem BioAssay (EPA / NIEHS).
Several values for one entry are separate records, joined by “and”; a condition that tells them apart may be missing. Equal values may be shown once. Inconclusive results are not listed. The source holds several records for some structures; these can differ, active in one and inactive in another. Activity calls are given as the source filed them. How the source made its calls: active means hit-call score of the fitted dose curve at least 0.9, where 1 is the maximum; inconclusive means response in the unintended direction; inactive means score below 0.9.

Experiments:
[1] = target: Cellular tumor antigen p53 (Homo sapiens) (UniProt P04637); assay: TOX21_p53_BLA_p5_ratio: Tox21 HCT-116 p53 Agonism Beta-lactamase Assay, Ratio, Phase 5 (AID 2283599)
Outline: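 Beta-lactamase reporter ratio (blue 460 nm over green 530 nm, 405 nm excitation) after 2 h CCF4-AM loading, in HCT-116 cells exposed 16 h at 37 C to compounds pinned at 217-fold dilution. Increases relative to DMSO baseline scored.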

[2] = TOX21_p53_BLA_p5_viability: Viability Assessment in the Tox21 HCT-116 p53 Agonism Beta-lactamase Assay, Phase 5 (AID 2283600)
Outline: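 Workflow: seed 4000 cells per well, wait 5 h, add compounds (DMSO, 217-fold dilution), incubate 16 h, load CCF4-AM 2 h, add CellTiter-Glo, read luminescence after 30 min.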

[3] = target: Cellular tumor antigen p53 (Homo sapiens) (UniProt P04637); assay: TOX21_p53_BLA_p4_ratio: Tox21 HCT-116 p53 Agonism Beta-lactamase Assay, Ratio, Phase 4 (AID 2283601)
Outline: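 Signal is the blue/green (460nm/530nm) ratio of cleaved versus uncleaved CCF4-AM substrate, read after 2 h substrate loading. Cells were HCT116 carrying the p53-responsive beta-lactamase reporter, dosed 16 h at 37C, 5% CO2; CellTiter-Glo measured in parallel.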

[4] = Tanguay_ZF_120hpf_MORT_legacy: (Legacy) Oregon State University Tanguay Lab 120 Hour Post-fertilization zebrafish Assay for Mortality (AID 2283633)
Outline: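 5D WT zebrafish, chorion removed 4 hpf; 1 embryo/well from 6 hpf; static exposure to 120 hpf, 28C, dark, sealed. Final DMSO 0.64%. Readout: binary mortality, brightfield, 24 + 120 hpf; DMSO as negative control.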

[5] = Tanguay_ZF_120hpf_YSE_legacy: (Legacy) Oregon State University Tanguay Lab 120 Hour Post-fertilization zebrafish Assay for Yolk Sac Edema (AID 2283634);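 on AC50: actives raise the incidence of yolk sac edema above the DMSO baseline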
Outline: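 Dechorionate (pronase, 4 hpf) → place one 6 hpf embryo per well → static compound exposure, sealed and foil-covered, 28C, to 120 hpf → record yolk sac edema as present or absent. Final DMSO 0.64%.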

[6] = Tanguay_ZF_120hpf_EYE_legacy: (Legacy) Oregon State University Tanguay Lab 120 Hour Post-fertilization zebrafish Assay for Eye Malformation (AID 2283636)
Outline: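 Binary brightfield scoring of eye defects at 120 hpf after static exposure from 6 hpf of single pronase-dechorionated wild-type embryos (28C, 0.64% DMSO). Non-mortality endpoints omitted where embryos died; fit vs DMSO.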

[7] = Tanguay_ZF_120hpf_SNOU_legacy: (Legacy) Oregon State University Tanguay Lab 120 Hour Post-fertilization zebrafish Assay for Snout Malformation (AID 2283637)
Outline: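 Binary snout-malformation call at 120 hpf in wild-type 5D embryos, chorion removed by pronase, under static exposure from 6 hpf at 28C (0.64% DMSO). Embryos dying by 24 or 120 hpf excluded.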

[8] = Tanguay_ZF_120hpf_OTIC_legacy: (Legacy) Oregon State University Tanguay Lab 120 Hour Post-fertilization zebrafish Assay for Otic Vesicle Malformation (AID 2283639)
Outline: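 Binary scoring of otic vesicle defects at 120 hpf in zebrafish (Tropical 5D) held under static exposure at 28C, sealed and shaded, with final DMSO 0.64%. Embryos dying by 24 or 120 hpf excluded; fitted positively against DMSO.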

[9] = Tanguay_ZF_120hpf_PE_legacy: (Legacy) Oregon State University Tanguay Lab 120 Hour Post-fertilization zebrafish Assay for Pericardial Edema (AID 2283640);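 on AC50: potency for increased incidence of pericardial edema versus DMSO baseline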
Outline: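 Embryos from wild-type 5D adults were staged, then dosed in 0.64% DMSO. They were kept sealed in the dark at 28C until 120 hpf. Pericardial edema was then recorded as present or absent.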

[10] = Tanguay_ZF_120hpf_BRAI_legacy: (Legacy) Oregon State University Tanguay Lab 120 Hour Post-fertilization zebrafish Assay for Brain Malformation (AID 2283641)
Outline: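 Wild-type 5D larvae, static waterborne exposure to 120 hpf, 28C, 0.64% v/v DMSO. Brightfield scoring of brain defects, binary; dead embryos excluded. Positive ctrl 5uM trimethyltin chloride.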

[11] = Tanguay_ZF_120hpf_PFIN_legacy: (Legacy) Oregon State University Tanguay Lab 120 Hour Post-fertilization zebrafish Assay for Pectoral Fin Malformation (AID 2283648);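 further: each larva judged yes or no for fin defect by brightfield with dead larvae skipped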
Outline: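 Pectoral fin malformation was recorded as a binary endpoint at 120 hpf in wild-type Tropical 5D larvae, which had been dechorionated and exposed statically from 6 hpf at 28C in 0.64% DMSO. Dead embryos were excluded.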

[12] = Tanguay_ZF_120hpf_CFIN_legacy: (Legacy) Oregon State University Tanguay Lab 120 Hour Post-fertilization zebrafish Assay for Caudal Fin Malformation (AID 2283649)
Outline: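 Binary presence or absence of caudal fin malformation at 120 hpf, read by brightfield microscopy, with DMSO as baseline. Larvae came from 5D wild-type embryos exposed statically from 6 hpf at 28C after pronase dechorionation.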

[13] = Tanguay_ZF_120hpf_CIRC_legacy: (Legacy) Oregon State University Tanguay Lab 120 Hour Post-fertilization zebrafish Assay for Circulatory Malformation (AID 2283651)
Outline: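 Binary circulatory malformation call at 120 hpf by brightfield imaging of zebrafish larvae; chorion removed at 4 hpf, static exposure from 6 hpf in sealed dark plates at 28C, final DMSO 0.64%; non-mortality endpoints skipped if embryo died.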

[14] = Tanguay_ZF_120hpf_SWIM_legacy: (Legacy) Oregon State University Tanguay Lab 120 Hour Post-fertilization zebrafish Assay for Swim Bladder Malformation (AID 2283654);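 further: swim bladder malformation in each larva scored yes or no under brightfield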
Outline: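 Scoring is binary for swim bladder defects at 120 hpf, by brightfield inspection of zebrafish larvae. Embryos were exposed singly from 6 hpf after pronase dechorionation, at 28C with 0.64% DMSO; mortality excluded scoring.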

[15] = Tanguay_ZF_120hpf_TRUN_legacy: (Legacy) Oregon State University Tanguay Lab 120 Hour Post-fertilization zebrafish Assay for Truncated Body (AID 2283655)
Outline: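 Truncated body is recorded as a binary endpoint at 120 hpf by brightfield imaging of wild-type 5D larvae. Exposure runs statically from 6 hpf at 28C with 0.64% DMSO; embryos dying earlier are not scored.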

[16] = Tanguay_ZF_120hpf_NC_legacy: (Legacy) Oregon State University Tanguay Lab 120 Hour Post-fertilization zebrafish Assay for Notochord and Tail Malformation (AID 2283656)
Outline: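 Binary scoring of notochord distortion by brightfield microscopy; embryos dying were not scored. Wild-type Tropical 5D embryos, chorion removed, exposed singly and statically from 6 to 120 hpf, 28C, sealed, 0.64% DMSO.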

[17] = Tanguay_ZF_120hpf_PIG_legacy: (Legacy) Oregon State University Tanguay Lab 120 Hour Post-fertilization zebrafish Assay for Pigmentation Malformation (AID 2283650)
Outline: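 Pigment malformation recorded as a binary call at 120 hpf in zebrafish (Tropical 5D) exposed singly from 6 hpf after pronase dechorionation. Static, sealed, 28C exposure, 0.64% DMSO; mortality excludes scoring; positive-direction fit against DMSO.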

Measured: AC50

Cellular tumor antigen p53 (Homo sapiens), sequence (P04637 whole entry, looked up): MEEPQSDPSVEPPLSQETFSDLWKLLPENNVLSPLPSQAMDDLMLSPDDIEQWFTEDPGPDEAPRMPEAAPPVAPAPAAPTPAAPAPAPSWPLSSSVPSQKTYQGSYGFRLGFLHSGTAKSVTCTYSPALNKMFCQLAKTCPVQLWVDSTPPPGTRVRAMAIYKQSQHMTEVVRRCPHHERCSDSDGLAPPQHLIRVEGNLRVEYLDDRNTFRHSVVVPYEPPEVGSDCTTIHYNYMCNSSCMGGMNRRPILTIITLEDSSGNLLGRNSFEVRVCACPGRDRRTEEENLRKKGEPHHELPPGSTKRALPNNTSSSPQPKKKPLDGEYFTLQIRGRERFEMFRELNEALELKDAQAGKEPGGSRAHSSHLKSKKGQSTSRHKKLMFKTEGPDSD

CCOS(=O)(=O)OCC
not listed: [17]
inactive: all other assays above

Cc1ccc2c(c1N)C(=O)c1ccccc1C2=O
inactive: [1] | [2] | [3]

CCN(CC)C1CCCCC1
inactive: [1] | [2] | [3]

O=S1(=O)OCC2C(CO1)C1(Cl)C(Cl)=C(Cl)C2(Cl)C1(Cl)Cl (configuration not stated)
inactive: [1] | [2] | [3]

O=P(Oc1ccccc1)(Oc1ccccc1)Oc1ccccc1
not listed: [13]
inactive: all other assays above

CC(C)Nc1ccc(Nc2ccccc2)cc1
active: [1] 66.4 µM and 78.4 µM and 24 µM | [3] 14.9 µM
inactive: [2] | [3]

Nc1ccc(Cl)cc1
not listed: [5] | [11] | [15]
inactive: all other assays above

Nc1ccc2ccccc2c1
active: [5] 34.8 µM | [6] 47.7 µM | [7] 33.9 µM | [9] 42 µM | [10] 202 µM | [17] 46.5 µM
inactive: all other assays above

Nc1cc2c3c(c1)C(c1ccccc1)=N[C@@H](NC(=O)c1cccnc1)C(=O)N3CC2
not listed: [1] | [2] | [3] | [6] | [8] | [10]
inactive: all other assays above
